Measurements: the supplement of paper PMC12669032
A number with no mark means an inactive call.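 Rule for the calls: active = AUC reduced over 20% with Padj below 0.05 in at least 2 of 3 replicates; inactive = otherwise.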

Key:
Test in all cases: growth AUC relative to DMSO control (median of replicates) (fraction); higher = more growth (less inhibition), active = hit call of the paper
Details in all cases: 20 µM; 24 h
[1] = test system: Akkermansia muciniphila
Method in brief: (§1)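 Gut bacteria were grown singly in mGAM at 37 °C without oxygen, from OD600 0.05, alongside 20 µM compound in 1% DMSO, and OD600 was read each hour for 24 h. Area under the growth curve was normalised to the median of solvent-only wells per plate, or to row and column medians on the industrial chemical plate. The minimum OD was set to 0 beforehand, and the reported value is the median of three biological replicates grown on separate days.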

[2] = test system: Bacteroides caccae
Method in brief: as §1

[3] = test system: Bacteroides clarus
Method in brief: as §1

[4] = test system: Bacteroides dorei
Method in brief: as §1

[5] = test system: Bacteroides stercoris
Method in brief: as §1

[6] = test system: Bacteroides thetaiotaomicron
Method in brief: as §1

[7] = test system: Bacteroides uniformis
Method in brief: as §1

[8] = test system: Bifidobacterium longum subsp. longum
Method in brief: as §1

[9] = test system: Clostridium difficile
Method in brief: as §1

[10] = test system: Collinsella aerofaciens
Method in brief: as §1

SMILES | growth AUC [1] | growth AUC [2] | growth AUC [3] | growth AUC [4] | growth AUC [5] | growth AUC [6] | growth AUC [7] | growth AUC [8] | growth AUC [9] | growth AUC [10]
Nc1ncn[nH]1 | 0.877 | 1.04 | 1.01 | 1.02 | 0.931 | 1.01 | 0.997 | 1.02 | 1.01 | 0.995
O=C(Nc1ccccc1)c1ccccc1I | 0.823 | 1.03 | 1 | 0.994 | 1.05 | 1.01 | 0.975 | 1.03 | 1.08 | 1.07
CCCCC(CC)COC(=O)c1ccccc1C(=O)OCC(CC)CCCC (stereo not given) | 1.03 | 0.989 | 0.993 | 0.963 | 0.898 | 0.993 | 1.03 | 0.984 | 0.977 | 0.888
CNC(=S)S | 1.07 | 1.01 | 1.04 | 0.996 | 1.08 | 1.02 | 1 | 1.37 | 0.999 | 0.996
CNC(=O)Oc1cccc2c1OC(C)(C)C2 | 1.1 | 0.964 | 1.01 | 0.999 | 1.02 | 0.998 | 1 | 0.996 | 1 | 1.04
CCCN(CCC)c1c([N+](=O)[O-])cc(S(N)(=O)=O)cc1[N+](=O)[O-] | 0.998 | 0.956 | 0.896 | 0.932 | 0.809 | 0.948 | 0.89 | 0.987 | 0.975 | 0.975
Cc1cc(Cl)ccc1OCC(=O)O | 1.02 | 0.996 | 1.01 | 0.933 | 0.945 | 1.02 | 1 | 1.1 | 0.967 | 1.04
COP(=S)(OC)Oc1ccc(S(C)=O)c(C)c1 (stereo not given) | 0.88 | 1.02 | 1.01 | 1.03 | 1.16 | 0.962 | 1.03 | 1.02 | 1.01 | 1.03
Cc1cc(C(F)(C(F)(F)F)C(F)(F)F)ccc1NC(=O)c1cccc(I)c1C(=O)NC(C)(C)CS(C)(=O)=O | 1.06 | 1.2 | 1.2 | 1 | 0.937 | 1.02 | 1.01 | 1.06 | 0.92 | 1.7
ClC1=C(Cl)C2(Cl)C3COCC3C1(Cl)C2(Cl)Cl (stereo not given) | 0.531 (active) | 0.91 | 1.11 | 0.925 | 1.05 | 0.871 | 0.916 | 0.918 | 0.966 | 1.02
Nc1cnn(-c2ccccc2)c(=O)c1Cl | 0.895 | 1.01 | 0.992 | 0.995 | 1.12 | 1.01 | 0.997 | 0.936 | 1.03 | 1
CCCN(CCC)N=O | 1.07 | 1.01 | 1.02 | 1 | 1 | 0.999 | 1.03 | 0.902 | 1.01 | 0.977
CCCCN(CC)C(=O)SCCC | 0.957 | 1.01 | 1.01 | 0.972 | 1.11 | 0.979 | 0.976 | 0.983 | 1.03 | 0.982
CON(C)C(=O)Nc1ccc(Br)c(Cl)c1 | 0.863 | 1.04 | 0.978 | 1.08 | 0.958 | 0.998 | 0.944 | 0.946 | 0.996 | 1
CCc1cc(C)cc(CC)c1-c1c(OC(=O)C(C)(C)C)n2n(c1=O)CCOCC2 | 1.01 | 0.906 | 1 | 0.992 | 1.22 | 1.01 | 1 | 0.952 | 0.944 | 1
CS(=O)(=O)c1ccc(C(=O)C2C(=O)CCCC2=O)c([N+](=O)[O-])c1 | 0.895 | 0.986 | 0.946 | 0.977 | 0.979 | 0.972 | 0.965 | 0.965 | 0.986 | 0.972
CC(C)N(C)S(=O)(=O)NC(=O)c1cc(-n2c(=O)cc(C(F)(F)F)n(C)c2=O)c(F)cc1Cl | 0.916 | 1.02 | 0.989 | 1 | 1.09 | 0.951 | 0.94 | 1 | 0.976 | 1.04
CCOP(=O)(NC(C)C)Oc1ccc(SC)c(C)c1 (stereo not given) | 1.19 | 0.974 | 0.982 | 0.877 | 0.92 | 0.998 | 0.931 | 1.01 | 0.976 | 0.95
COC(=O)Nc1nc2ccccc2[nH]1 | 0.927 | 1.01 | 0.991 | 1.01 | 0.957 | 1.04 | 0.988 | 1.01 | 1.06 | 1.03
CC(C)N1C(=O)c2ccccc2NS1(=O)=O | 1.21 | 0.999 | 0.999 | 0.946 | 1 | 1.01 | 0.977 | 1.06 | 0.98 | 0.967
CCCSP(=O)(OCC)SCCC | 1.14 | 0.994 | 1.02 | 0.962 | 1.02 | 0.998 | 0.98 | 1.02 | 0.997 | 0.99
CC(Oc1ccc(Oc2ncc(C(F)(F)F)cc2Cl)cc1)C(=O)O (stereo not given) | 1.02 | 0.974 | 0.957 | 0.954 | 0.979 | 0.975 | 0.943 | 0.93 | 1.01 | 0.967
CC(C)OC(=O)C(O)(c1ccc(Br)cc1)c1ccc(Br)cc1 | 0.997 | 0.883 | 0.779 (active) | 0.933 | 0.239 (active) | 0.93 | 0.923 | 0.96 | 0.982 | 0.928
CCCSP(=O)(OCC)Oc1ccc(Br)cc1Cl (stereo not given) | 0.944 | 0.864 | 0.95 | 0.985 | 1.17 | 0.901 | 0.881 | 1.06 | 1.03 | 0.972
CNC(=O)O/N=C/C(C)(C)S(C)=O (stereo not given) | 0.978 | 1.04 | 0.991 | 1.01 | 1.02 | 0.988 | 1.03 | 0.935 | 1.01 | 1.02
Nc1nc(N)nc(Cl)n1 | 1.01 | 1.05 | 1.02 | 1.01 | 1.16 | 1.01 | 1.02 | 1.01 | 1.03 | 0.992
CN(C)C(=S)SSC(=S)N(C)C | 0.83 | 0.968 | 0.967 | 0.961 | 0.87 | 0.75 (active) | 0.909 | 0.974 | 0.945 | 0.957
c1ccc2c(c1)-c1cccc3cccc-2c13 | 0.967 | 0.969 | 0.997 | 0.999 | 0.98 | 0.963 | 0.996 | 0.857 | 1.02 | 0.93
CNC(=O)Oc1cccc2ccccc12 | 1.08 | 0.993 | 1.01 | 0.991 | 1.02 | 0.998 | 1.03 | 1.03 | 1.01 | 0.987
